Experiment [1] in a line: NCI Yeast Anticancer Drug Screen. Data for the rad50 strain (AID 155).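 Note: 0% = growth of vehicle-only cultures of the same strain.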 To be noted: S. cerevisiae rad50 strain growth inhibition, hits give high values; at 50.0 µM unless noted. In outline:
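A DNA repair-deficient yeast mutant serves as the test organism; compound-induced growth inhibition is calculated against vehicle-treated cells.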

A short description of experiment [2]: NCI Yeast Anticancer Drug Screen. Data for the mec2-1 strain (AID 157). Conditions: S. cerevisiae mec2-1 strain, hits give high values; at 50.0 µM unless noted. In outline: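 mec2-1 yeast strain, carrying an alteration in DNA damage repair or cell cycle control, was exposed to compounds; growth inhibition was measured relative to vehicle-treated controls.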
A short description of experiment [3]: NCI Yeast Anticancer Drug Screen. Data for the sgs1 mgt1 strain (AID 161).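 Note: 0% = growth of cultures given vehicle only.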 To be noted: S. cerevisiae sgs1 mgt1 strain, hits give high values; at 50.0 µM unless noted. The procedure, abridged:
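This yeast growth screen uses a strain with defined DNA-repair lesions; compound-treated growth is compared with vehicle-treated growth.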

Experiment [4] is described as follows: NCI Yeast Anticancer Drug Screen. Data for the cln2 rad14 strain (AID 165).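 Note: 0% = growth equal to vehicle treated cultures.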 To be noted: S. cerevisiae cln2 rad14 strain, hits give high values; at 50.0 µM unless noted. In outline: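 Yeast carrying cln2 and rad14 alterations (cell cycle control and DNA damage repair) were exposed to compounds. Growth inhibition was measured against vehicle-treated controls.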

Experiment [5] is described as follows: NCI Yeast Anticancer Drug Screen. Data for the bub3 strain (AID 167). Conditions: S. cerevisiae bub3 mutant strain, hits give high values; at 50.0 µM unless noted. In outline: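 Inhibition values come from growth of compound-treated mutant yeast normalised to vehicle-treated controls.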
Experiment [6] in a line: NCI Yeast Anticancer Drug Screen. Data for the mlh1 rad18 strain (AID 175). Conditions: S. cerevisiae mlh1 rad18 strain growth inhibition, hits give high values; at 50.0 µM unless noted. The procedure, abridged:
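Growth inhibition of the yeast strain was measured after compound exposure and expressed relative to vehicle-treated controls. The strain carries defined defects in DNA damage repair.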

Each structure is given as a SMILES string. About 79,000 compounds went through this panel and 15% of them were active in at least one assay; those are over-represented in the sample as a whole. A number with no mark means an inactive call. Active and inactive are the calls of the source. Cut-off read from the data, not from the text of the source: active = growth inhibition above about 70%; inactive = the rest.

Regarding `COC(=O)c1ccc2c(c1)CC1(C2)Cc2cc3c(cc2C1)CCC3`, the growth inhibition in experiment [1] is -19.4%; in experiment [2], -19.9%; in experiment [3], -17.5%; in experiment [4], 9.95%; in experiment [5], 12.8%; in experiment [6], -12.5%.
`C=CCOC(=O)c1ccc(C(C)C)cc1`: the growth inhibition in experiment [1] is 25.1%; in experiment [2], 12%; in experiment [3] it was 9.5%; in experiment [4] it was 7.6%; in experiment [5], 8%; in experiment [6], 35.6%.
Regarding `CCC(Cl)COP(=O)(OCC(Cl)CC)O/C(C)=C(\C)OP(=O)(OCC(Cl)CC)OCC(Cl)CC` (stereo not drawn), the growth inhibition in experiment [1] was 13.8%; in experiment [2], 13.3%; in experiment [3], 27.4%; in experiment [4], 9.7%; in experiment [5], 0.4%; in experiment [6], -1.7%.
With `O=C1OCC=C1Sc1ccccc1`, the growth inhibition is -1.7% in experiment [1]; -8.05% in experiment [2]; -13.4% in experiment [3]; -7.7% in experiment [4]; -2.4% in experiment [5]; -8.8% in experiment [6].
For the compound `NC1=CNC(=O)C1`, the growth inhibition in experiment [1] was 1.65%; in experiment [2], 1.45%; in experiment [3] it was -3.05%; in experiment [4], -1.65%; in experiment [5], 14.1%; in experiment [6], -7.4%.
Take `CC1(C)CC([NH-])(C(=O)O)CC(C)(C)N1O.CC1(C)CC([NH-])(C(=O)O)CC(C)(C)N1O.[Zn+2]`: the growth inhibition is -1.45% in experiment [1]; -17.1% in experiment [2]; -2.25% in experiment [3]; -41.9% in experiment [4]; 1.5% in experiment [5]; -7.4% in experiment [6].
For `[N-]=[N+]=Nc1ccc2nc(N)nc(N)c2c1`, the growth inhibition is -4.25% in experiment [1]; 5.7% in experiment [2]; 2.85% in experiment [3]; -33.9% in experiment [4]; -7.45% in experiment [5]; -5.2% in experiment [6].
On to `N#CC(C(=O)/C(=N/Nc1nc(=S)[nH]n1N)C(C#N)c1ccccc1)c1ccccc1` (stereo not drawn), for which the growth inhibition in experiment [1] is -23.8%; in experiment [2] it was -1.45%; in experiment [3], -30.8%; in experiment [4], 14.8%; in experiment [5], -19.1%; in experiment [6], -10.2%.
Turning to `O=c1c2cccnc2nc2ccc3c[nH][nH]c3c12`, the growth inhibition in experiment [1] is -23.8%; in experiment [2] it was -24.6%; in experiment [3], -0.55%; in experiment [4], -14.6%; in experiment [5] it was -18.3%; in experiment [6], 8.65%.
Take `CN1CCc2nc[nH]c2C1`: the growth inhibition was 17.2% in experiment [1]; -4.95% in experiment [2]; 3.2% in experiment [3]; 10.1% in experiment [4]; 6.4% in experiment [5]; 10.1% in experiment [6].
In the case of `Nc1ccccc1S(=O)(=O)Nc1c(N)nc(SCC(=O)O)[nH]c1=O`, the growth inhibition is -15.4% in experiment [1]; -21.9% in experiment [2]; -10% in experiment [3]; -4.2% in experiment [4]; -12.9% in experiment [5]; 0.65% in experiment [6].
`OCC1COCO1` (stereo not drawn): the growth inhibition in experiment [1] was 0.35%; in experiment [2] it was -4.1%; in experiment [3], -8.75%; in experiment [4], -1.65%; in experiment [5], -6.5%; in experiment [6], 9.2%.
As for `CCN(CC)CCNc1ccc(COC(=O)NC)c2sc3ccccc3c(=O)c12`, the growth inhibition was 3.9% in experiment [1]; -2.4% in experiment [2]; -8.3% in experiment [3]; -12.2% in experiment [4]; -17.4% in experiment [5]; -58.9% in experiment [6].
As to `COc1cc(C(=O)c2cc3c(cc2C(=O)O)OCO3)cc(OC)c1OC`, the growth inhibition in experiment [1] is -7.6%; in experiment [2] it was 0.85%; in experiment [3] it was 2.9%; in experiment [4], -30.6%; in experiment [5], 8.5%; in experiment [6] it was -2.05%.
Consider `C=C(C)C(C(=O)OCC)C(=O)OCC`, for which the growth inhibition was 3.4% in experiment [1]; -2.75% in experiment [2]; 7.4% in experiment [3]; 10.5% in experiment [4]; -21.8% in experiment [5]; -4.85% in experiment [6].
Turning to `O=C(NO)/C(CC(=O)c1cccc(O)c1)=N\O`, the growth inhibition in experiment [1] was -7.05%; in experiment [2], 10.1%; in experiment [3], -7.35%; in experiment [4] it was -8.55%; in experiment [5], -11.1%; in experiment [6] it was 5.5%.
Regarding `Cc1nn(C(C)C(=O)N(C)C)c(Br)c1Br` (stereo not drawn), the growth inhibition in experiment [1] was 2.05%; in experiment [2], 4.7%; in experiment [3], 0.75%; in experiment [4], -30.4%; in experiment [5], -25.7%; in experiment [6] it was 3.15%.
Turning to `Nc1nc(CCc2ccc(NC(=O)CBr)cc2)c(CCCCc2ccccc2)c(=O)[nH]1`, the growth inhibition is 16.4% in experiment [1]; 1.85% in experiment [2]; 25.8% in experiment [3]; 24.2% in experiment [4]; 3.75% in experiment [5]; 16.2% in experiment [6].
Regarding `Nc1ncnc2c1c(-c1nnc(-c3ccccc3)c(-c3ccccc3)n1)cn2C1OC(CO)C(O)C1O` (stereo not drawn), the growth inhibition in experiment [1] was 44.1%; in experiment [2] it was -2.8%; in experiment [3], 38%; in experiment [4] it was -13.3%; in experiment [5], -4.25%; in experiment [6] it was 9.9%.
As for `CCOC(=O)N(C)C1(c2ccccc2)CCN(CCCC(=O)c2ccc(F)cc2)CC1`, the growth inhibition is 23% in experiment [1]; -34.9% in experiment [2]; 7.55% in experiment [3]; -26.6% in experiment [4]; -7% in experiment [5]; -17.2% in experiment [6].
As for `CCCCCC[P+](c1ccccc1)(c1ccccc1)c1ccccc1`, the growth inhibition in experiment [1] was 97.7% (active); in experiment [2], 98.4% (active); in experiment [3] it was 98% (active); in experiment [4], 95% (active); in experiment [5] it was 96.1% (active); in experiment [6] it was 97.8% (active).
As to `COc1ccccc1CN1CCCN(Cc2ccccc2OC)C1c1ccc(N(C)C)cc1`, the growth inhibition is 59.6% in experiment [1]; 32.6% in experiment [2]; 32.5% in experiment [3]; 22.8% in experiment [4]; 14.3% in experiment [5]; 49.2% in experiment [6].
For `O=S(=O)(NCCSSCCNS(=O)(=O)c1ccccc1)c1ccccc1`, the growth inhibition is 45% in experiment [1]; 17.5% in experiment [2]; 51.6% in experiment [3]; 16.6% in experiment [4]; 23.6% in experiment [5]; 34.7% in experiment [6].

The values above are taken from PubChem BioAssay (NCI).
